# According to PMC7862700, “An all-to-all approach to the identification of sequence-specific readers for epigenetic DNA modifications on cytosine”:
# Legend:
# Experiment in all cases: DAPPL (digital affinity profiling via proximity ligation, sequencing); 10 mM Tris-HCl pH 7.5, 50 mM NaCl, 1 mM DTT, 4% glycerol, room temperature, 30 min; GST-TFs on glutathione beads, 16-mer random dsDNA library, 0.1% formaldehyde crosslink after washing; high values mean tight binding
# Conditions in all cases: protein: recombinant; tags: N-terminal GST; dsDNA, one strand shown
# FLI1 = target: T1, FLI1 (Homo sapiens, UniProt Q01543 1-452)
# T1 sequence: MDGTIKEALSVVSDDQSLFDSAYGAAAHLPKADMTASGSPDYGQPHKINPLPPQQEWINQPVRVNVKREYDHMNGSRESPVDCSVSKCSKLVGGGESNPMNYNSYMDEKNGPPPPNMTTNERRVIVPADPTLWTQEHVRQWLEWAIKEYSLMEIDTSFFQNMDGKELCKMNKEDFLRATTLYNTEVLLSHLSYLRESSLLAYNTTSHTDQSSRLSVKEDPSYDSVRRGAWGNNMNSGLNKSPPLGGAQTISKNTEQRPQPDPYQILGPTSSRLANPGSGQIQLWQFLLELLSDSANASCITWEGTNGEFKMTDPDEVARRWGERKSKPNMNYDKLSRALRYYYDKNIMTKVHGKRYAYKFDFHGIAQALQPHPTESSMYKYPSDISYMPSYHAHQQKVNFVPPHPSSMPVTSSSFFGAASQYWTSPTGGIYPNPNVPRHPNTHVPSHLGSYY
# Method in brief: (§1)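 Binding signal is given per hexamer as its read frequency for a factor divided by its frequency in the tag-only sample. GST-fused human transcription factors were expressed in yeast, captured on glutathione beads, barcoded with DNA and pooled with that sample, then incubated with 200 nmole of a 16-mer random double-stranded DNA library in Tris/NaCl/DTT/glycerol buffer for 30 min at room temperature. The pools were then washed, crosslinked, proximity-ligated, amplified by PCR and sequenced on an Illumina NextSeq500.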
# ELK1 = target: T2, ELK1 (Homo sapiens, UniProt P19419 1-428)
# T2 sequence: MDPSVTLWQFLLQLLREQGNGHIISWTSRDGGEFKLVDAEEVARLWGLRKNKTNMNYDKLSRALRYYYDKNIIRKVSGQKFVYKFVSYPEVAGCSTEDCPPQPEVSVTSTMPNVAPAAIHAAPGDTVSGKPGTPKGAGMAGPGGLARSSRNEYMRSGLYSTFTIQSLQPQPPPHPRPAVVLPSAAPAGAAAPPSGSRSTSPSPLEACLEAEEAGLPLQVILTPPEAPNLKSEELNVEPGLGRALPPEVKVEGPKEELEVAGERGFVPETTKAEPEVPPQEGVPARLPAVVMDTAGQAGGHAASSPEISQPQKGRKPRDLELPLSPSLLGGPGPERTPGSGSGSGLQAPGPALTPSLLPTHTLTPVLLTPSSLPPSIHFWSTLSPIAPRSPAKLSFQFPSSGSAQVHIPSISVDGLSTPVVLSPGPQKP
# Method in brief: as §1
# GABPA = target: T3, GABPA (Homo sapiens, UniProt Q06546 1-454)
# T3 sequence: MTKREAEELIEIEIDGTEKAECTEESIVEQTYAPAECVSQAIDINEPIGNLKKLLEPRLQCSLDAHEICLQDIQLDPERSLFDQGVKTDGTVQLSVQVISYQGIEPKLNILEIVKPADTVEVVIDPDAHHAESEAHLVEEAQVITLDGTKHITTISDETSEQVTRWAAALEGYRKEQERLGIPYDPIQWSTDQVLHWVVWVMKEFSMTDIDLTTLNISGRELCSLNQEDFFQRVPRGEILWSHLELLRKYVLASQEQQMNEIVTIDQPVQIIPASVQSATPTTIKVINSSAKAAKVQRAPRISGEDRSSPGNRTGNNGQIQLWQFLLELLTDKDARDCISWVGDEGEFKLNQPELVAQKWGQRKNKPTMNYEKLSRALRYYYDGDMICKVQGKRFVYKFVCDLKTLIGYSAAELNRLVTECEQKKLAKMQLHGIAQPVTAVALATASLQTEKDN
# Method in brief: as §1
# ERG = target: T4, ERG (Homo sapiens, UniProt P11308 1-479)
# T4 sequence: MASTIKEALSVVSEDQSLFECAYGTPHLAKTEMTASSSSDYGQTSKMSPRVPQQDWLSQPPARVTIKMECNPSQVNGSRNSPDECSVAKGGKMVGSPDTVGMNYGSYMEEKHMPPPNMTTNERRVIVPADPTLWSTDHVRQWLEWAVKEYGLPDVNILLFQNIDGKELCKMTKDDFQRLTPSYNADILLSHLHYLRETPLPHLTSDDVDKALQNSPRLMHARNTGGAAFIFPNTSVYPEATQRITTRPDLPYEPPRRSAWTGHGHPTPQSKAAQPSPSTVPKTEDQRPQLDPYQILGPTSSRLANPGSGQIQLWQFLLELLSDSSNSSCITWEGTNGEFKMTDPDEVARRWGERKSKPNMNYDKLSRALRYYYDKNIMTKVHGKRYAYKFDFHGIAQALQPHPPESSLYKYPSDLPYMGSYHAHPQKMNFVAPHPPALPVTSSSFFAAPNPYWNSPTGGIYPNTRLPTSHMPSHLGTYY
# Method in brief: as §1
# ELF1 = ELF1 (Homo sapiens, UniProt P32519 1-619)
# ELF1, sequence (P32519 whole entry): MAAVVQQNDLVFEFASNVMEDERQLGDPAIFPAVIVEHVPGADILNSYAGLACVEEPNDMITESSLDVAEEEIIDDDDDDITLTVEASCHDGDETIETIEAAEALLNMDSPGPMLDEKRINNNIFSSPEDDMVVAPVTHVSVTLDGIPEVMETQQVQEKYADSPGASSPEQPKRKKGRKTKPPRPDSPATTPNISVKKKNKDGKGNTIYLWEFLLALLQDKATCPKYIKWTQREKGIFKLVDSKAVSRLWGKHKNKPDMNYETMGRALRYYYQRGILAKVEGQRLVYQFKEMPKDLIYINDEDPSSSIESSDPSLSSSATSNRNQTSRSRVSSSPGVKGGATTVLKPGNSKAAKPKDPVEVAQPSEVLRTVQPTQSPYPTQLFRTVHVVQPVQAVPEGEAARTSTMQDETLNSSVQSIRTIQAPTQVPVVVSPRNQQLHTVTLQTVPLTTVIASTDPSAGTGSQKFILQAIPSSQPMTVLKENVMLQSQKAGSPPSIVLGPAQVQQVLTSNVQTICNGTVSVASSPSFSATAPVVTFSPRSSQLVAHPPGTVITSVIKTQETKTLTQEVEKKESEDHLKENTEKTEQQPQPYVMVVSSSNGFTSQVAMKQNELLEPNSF
# Method in brief: as §1
# EHF = target: T5, EHF (Homo sapiens, UniProt Q9NZC4 1-300)
# T5 sequence: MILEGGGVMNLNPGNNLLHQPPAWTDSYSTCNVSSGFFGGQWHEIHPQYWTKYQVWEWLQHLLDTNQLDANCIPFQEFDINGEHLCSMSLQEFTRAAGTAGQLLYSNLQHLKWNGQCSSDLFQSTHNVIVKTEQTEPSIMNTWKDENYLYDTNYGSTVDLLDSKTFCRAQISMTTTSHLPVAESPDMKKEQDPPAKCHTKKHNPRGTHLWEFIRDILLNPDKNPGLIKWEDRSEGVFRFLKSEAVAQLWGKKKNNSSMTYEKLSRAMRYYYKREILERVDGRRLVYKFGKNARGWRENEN
# Method in brief: as §1
# SPI1 = SPI1 (Homo sapiens, UniProt P17947 1-270)
# Method in brief: as §1
# SPIB = SPIB (Homo sapiens, UniProt Q01892 1-262)
# SPIB, sequence (Q01892 whole entry): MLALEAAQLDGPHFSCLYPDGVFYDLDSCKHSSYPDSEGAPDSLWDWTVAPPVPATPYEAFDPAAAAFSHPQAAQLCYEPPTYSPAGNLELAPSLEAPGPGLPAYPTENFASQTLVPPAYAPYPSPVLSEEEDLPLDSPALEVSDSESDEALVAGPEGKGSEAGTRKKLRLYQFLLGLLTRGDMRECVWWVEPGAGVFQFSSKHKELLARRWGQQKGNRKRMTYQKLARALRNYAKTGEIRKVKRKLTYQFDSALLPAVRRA
# Method in brief: as §1
# ELK3 = target: T6, ELK3 (Homo sapiens, UniProt P41970 1-407)
# T6 sequence: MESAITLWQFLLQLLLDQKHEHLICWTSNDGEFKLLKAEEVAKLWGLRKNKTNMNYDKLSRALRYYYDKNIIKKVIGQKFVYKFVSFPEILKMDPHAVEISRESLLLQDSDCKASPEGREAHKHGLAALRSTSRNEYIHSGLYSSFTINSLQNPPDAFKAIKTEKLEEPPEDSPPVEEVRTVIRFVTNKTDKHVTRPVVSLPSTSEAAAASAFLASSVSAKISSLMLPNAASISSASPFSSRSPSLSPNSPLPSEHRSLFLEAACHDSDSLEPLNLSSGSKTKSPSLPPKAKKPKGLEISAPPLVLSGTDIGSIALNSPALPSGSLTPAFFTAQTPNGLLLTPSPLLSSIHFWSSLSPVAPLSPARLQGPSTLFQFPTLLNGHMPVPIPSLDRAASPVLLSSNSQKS
# Method in brief: as §1
# FEV = target: T7, FEV (Homo sapiens, UniProt Q99581 1-238)
# T7 sequence: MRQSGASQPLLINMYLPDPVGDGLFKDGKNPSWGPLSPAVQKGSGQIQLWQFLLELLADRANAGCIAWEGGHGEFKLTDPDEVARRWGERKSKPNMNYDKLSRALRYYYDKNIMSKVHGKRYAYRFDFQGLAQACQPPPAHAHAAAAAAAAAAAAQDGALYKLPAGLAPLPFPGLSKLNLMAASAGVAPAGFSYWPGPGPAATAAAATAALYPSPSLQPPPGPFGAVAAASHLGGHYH
# Method in brief: as §1
# ETV5 = ETV5 (Homo sapiens, UniProt P41161 1-510)
# ETV5, sequence (P41161 whole entry): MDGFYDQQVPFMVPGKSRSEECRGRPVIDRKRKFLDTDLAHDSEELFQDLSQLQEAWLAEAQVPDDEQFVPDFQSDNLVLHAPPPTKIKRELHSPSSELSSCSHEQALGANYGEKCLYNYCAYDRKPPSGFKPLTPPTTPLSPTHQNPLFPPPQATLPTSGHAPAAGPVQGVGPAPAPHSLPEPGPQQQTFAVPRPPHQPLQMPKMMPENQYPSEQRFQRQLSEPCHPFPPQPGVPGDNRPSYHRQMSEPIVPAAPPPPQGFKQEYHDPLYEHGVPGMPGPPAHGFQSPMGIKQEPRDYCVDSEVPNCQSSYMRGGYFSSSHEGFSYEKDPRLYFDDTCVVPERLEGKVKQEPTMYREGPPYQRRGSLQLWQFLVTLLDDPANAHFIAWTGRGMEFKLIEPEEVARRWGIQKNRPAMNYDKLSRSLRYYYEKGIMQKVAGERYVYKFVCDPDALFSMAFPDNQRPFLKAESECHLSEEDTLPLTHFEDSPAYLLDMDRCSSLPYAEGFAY
# Method in brief: as §1
# SPIC = target: T8, SPIC (Homo sapiens, UniProt Q8N5J4 1-248)
# T8 sequence: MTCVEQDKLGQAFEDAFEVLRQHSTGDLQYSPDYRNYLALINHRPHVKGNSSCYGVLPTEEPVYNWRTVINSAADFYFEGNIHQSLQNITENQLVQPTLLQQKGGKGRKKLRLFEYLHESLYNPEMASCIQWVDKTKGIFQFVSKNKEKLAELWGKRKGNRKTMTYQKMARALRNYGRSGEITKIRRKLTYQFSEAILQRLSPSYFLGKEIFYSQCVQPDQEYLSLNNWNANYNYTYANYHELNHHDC
# Method in brief: as §1
# ELF4 = ELF4 (Homo sapiens, UniProt Q99607 1-663)
# ELF4, sequence (Q99607 whole entry): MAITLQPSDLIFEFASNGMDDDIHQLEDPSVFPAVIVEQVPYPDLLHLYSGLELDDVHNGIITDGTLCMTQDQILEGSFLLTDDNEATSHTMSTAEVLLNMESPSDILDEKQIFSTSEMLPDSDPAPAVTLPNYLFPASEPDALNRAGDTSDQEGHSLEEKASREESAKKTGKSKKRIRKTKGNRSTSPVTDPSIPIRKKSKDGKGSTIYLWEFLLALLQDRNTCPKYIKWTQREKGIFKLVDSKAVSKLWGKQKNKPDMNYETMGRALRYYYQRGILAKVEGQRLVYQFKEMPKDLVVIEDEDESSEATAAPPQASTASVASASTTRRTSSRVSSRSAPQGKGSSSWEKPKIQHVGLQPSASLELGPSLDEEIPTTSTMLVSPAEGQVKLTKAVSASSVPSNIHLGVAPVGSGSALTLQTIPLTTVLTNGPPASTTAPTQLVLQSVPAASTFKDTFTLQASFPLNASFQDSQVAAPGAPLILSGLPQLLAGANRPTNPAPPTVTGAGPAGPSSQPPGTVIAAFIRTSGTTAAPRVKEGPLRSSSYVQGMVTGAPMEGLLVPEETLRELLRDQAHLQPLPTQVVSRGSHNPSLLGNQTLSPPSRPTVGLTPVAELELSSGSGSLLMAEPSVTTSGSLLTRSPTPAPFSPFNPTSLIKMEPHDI
# Method in brief: as §1
# ELK4 = target: T9, ELK4 (Homo sapiens, UniProt P28324-2 1-405)
# T9 sequence: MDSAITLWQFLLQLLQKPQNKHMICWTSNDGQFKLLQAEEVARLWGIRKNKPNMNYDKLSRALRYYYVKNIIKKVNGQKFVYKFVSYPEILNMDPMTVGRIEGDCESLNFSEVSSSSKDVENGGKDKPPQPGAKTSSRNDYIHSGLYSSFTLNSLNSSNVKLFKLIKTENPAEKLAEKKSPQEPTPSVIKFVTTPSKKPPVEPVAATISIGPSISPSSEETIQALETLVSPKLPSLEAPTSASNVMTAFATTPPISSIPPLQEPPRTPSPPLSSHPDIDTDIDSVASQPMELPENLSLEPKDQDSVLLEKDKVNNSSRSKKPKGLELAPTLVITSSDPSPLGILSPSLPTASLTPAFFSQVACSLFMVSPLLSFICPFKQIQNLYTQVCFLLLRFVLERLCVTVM
# Method in brief: as §1
# ETV2 = target: T10, ETV2 (Homo sapiens, UniProt O00321 1-342)
# T10 sequence: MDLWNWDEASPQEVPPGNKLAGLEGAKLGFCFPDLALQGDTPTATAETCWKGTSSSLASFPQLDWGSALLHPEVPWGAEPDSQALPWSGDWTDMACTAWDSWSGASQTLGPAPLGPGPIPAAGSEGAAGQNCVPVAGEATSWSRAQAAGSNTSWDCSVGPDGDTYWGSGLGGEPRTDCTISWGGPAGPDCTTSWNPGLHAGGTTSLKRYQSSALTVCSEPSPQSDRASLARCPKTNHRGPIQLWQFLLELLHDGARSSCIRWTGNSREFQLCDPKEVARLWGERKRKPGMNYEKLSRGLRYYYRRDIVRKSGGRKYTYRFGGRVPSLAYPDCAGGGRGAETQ
# Method in brief: as §1
# ELF3 = target: T11, ELF3 (Homo sapiens, UniProt P78545 1-371)
# T11 sequence: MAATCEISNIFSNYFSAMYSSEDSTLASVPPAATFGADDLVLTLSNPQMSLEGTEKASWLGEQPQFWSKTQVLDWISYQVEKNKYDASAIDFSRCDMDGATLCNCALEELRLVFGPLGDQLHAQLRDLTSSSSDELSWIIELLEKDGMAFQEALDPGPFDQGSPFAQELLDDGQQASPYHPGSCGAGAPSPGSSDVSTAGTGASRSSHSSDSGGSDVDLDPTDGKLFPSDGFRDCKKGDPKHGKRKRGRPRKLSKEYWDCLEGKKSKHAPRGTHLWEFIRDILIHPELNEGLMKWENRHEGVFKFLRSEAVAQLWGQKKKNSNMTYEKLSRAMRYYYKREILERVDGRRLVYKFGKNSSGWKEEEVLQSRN
# Method in brief: as §1
# ETV1 = ETV1 (Homo sapiens, UniProt P50549 1-477)
# ETV1, sequence (P50549 whole entry): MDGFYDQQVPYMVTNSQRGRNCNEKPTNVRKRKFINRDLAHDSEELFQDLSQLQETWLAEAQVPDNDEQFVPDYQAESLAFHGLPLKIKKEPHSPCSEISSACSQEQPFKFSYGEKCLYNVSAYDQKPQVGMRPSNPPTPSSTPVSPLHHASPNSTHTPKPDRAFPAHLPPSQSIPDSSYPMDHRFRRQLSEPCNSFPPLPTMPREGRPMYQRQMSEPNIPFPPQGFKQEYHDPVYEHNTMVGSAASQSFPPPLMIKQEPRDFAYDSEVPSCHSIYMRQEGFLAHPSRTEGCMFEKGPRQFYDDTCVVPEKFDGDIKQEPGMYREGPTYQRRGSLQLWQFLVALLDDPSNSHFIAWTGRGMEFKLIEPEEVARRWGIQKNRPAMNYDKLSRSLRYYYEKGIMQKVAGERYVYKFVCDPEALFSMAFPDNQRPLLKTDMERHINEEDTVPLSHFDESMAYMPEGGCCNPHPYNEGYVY
# Method in brief: as §1
sequence,measurement,setting,value
ACCCCC,binding signal,FLI1,"1.17 fold enrichment (6-mer frequency, TF over GST control)"
same,binding signal,ELK1,"1.16 fold enrichment (6-mer frequency, TF over GST control)"
same,binding signal,GABPA,"1.21 fold enrichment (6-mer frequency, TF over GST control)"
same,binding signal,ERG,"1.16 fold enrichment (6-mer frequency, TF over GST control)"
same,binding signal,ELF1,"1.09 fold enrichment (6-mer frequency, TF over GST control)"
same,binding signal,EHF,"1.12 fold enrichment (6-mer frequency, TF over GST control)"
same,binding signal,SPI1,"1.14 fold enrichment (6-mer frequency, TF over GST control)"
same,binding signal,SPIB,"1.21 fold enrichment (6-mer frequency, TF over GST control)"
same,binding signal,ELK3,"1.18 fold enrichment (6-mer frequency, TF over GST control)"
same,binding signal,FEV,"1.19 fold enrichment (6-mer frequency, TF over GST control)"
same,binding signal,ETV5,"1.18 fold enrichment (6-mer frequency, TF over GST control)"
same,binding signal,SPIC,"1.12 fold enrichment (6-mer frequency, TF over GST control)"
same,binding signal,ELF4,"1.2 fold enrichment (6-mer frequency, TF over GST control)"
same,binding signal,ELK4,"1.28 fold enrichment (6-mer frequency, TF over GST control)"
same,binding signal,ETV2,"1.05 fold enrichment (6-mer frequency, TF over GST control)"
same,binding signal,ELF3,"1.29 fold enrichment (6-mer frequency, TF over GST control)"
same,binding signal,ETV1,"1 fold enrichment (6-mer frequency, TF over GST control)"
GATGCG,binding signal,FLI1,"1.07 fold enrichment (6-mer frequency, TF over GST control)"
same,binding signal,ELK1,"1.14 fold enrichment (6-mer frequency, TF over GST control)"
same,binding signal,GABPA,"1.16 fold enrichment (6-mer frequency, TF over GST control)"
same,binding signal,ERG,"1.16 fold enrichment (6-mer frequency, TF over GST control)"
same,binding signal,ELF1,"1.11 fold enrichment (6-mer frequency, TF over GST control)"
same,binding signal,EHF,"1.16 fold enrichment (6-mer frequency, TF over GST control)"
same,binding signal,SPI1,"1.14 fold enrichment (6-mer frequency, TF over GST control)"
same,binding signal,SPIB,"1.19 fold enrichment (6-mer frequency, TF over GST control)"
same,binding signal,ELK3,"1.1 fold enrichment (6-mer frequency, TF over GST control)"
same,binding signal,FEV,"1.15 fold enrichment (6-mer frequency, TF over GST control)"
same,binding signal,ETV5,"1.14 fold enrichment (6-mer frequency, TF over GST control)"
same,binding signal,SPIC,"1.24 fold enrichment (6-mer frequency, TF over GST control)"
same,binding signal,ELF4,"1.14 fold enrichment (6-mer frequency, TF over GST control)"
same,binding signal,ELK4,"1.32 fold enrichment (6-mer frequency, TF over GST control)"
same,binding signal,ETV2,"1.16 fold enrichment (6-mer frequency, TF over GST control)"
same,binding signal,ELF3,"1.11 fold enrichment (6-mer frequency, TF over GST control)"
same,binding signal,ETV1,"1.06 fold enrichment (6-mer frequency, TF over GST control)"
